Measured values as given in PubChem BioAssay (EPA / NIEHS).
Calls of active or inactive are those of the source. Rule for the calls: active = hit-call score of the fitted dose curve at least 0.9, where 1 is the maximum; inactive = score below 0.9.

Assays:
Conditions in all cases: mRNA level, 48 h; actives raise or lower the signal
[1] = read-out: Alkaline Phosphatase, Placental (ALPP) gene, ALPP (gene 250); assay: LTEA_HepaRG_ALPP: Life Technologies and Expression Analysis (LTEA) Assay for Alkaline Phosphatase, Placental (ALPP) gene using HepaRG (AID 2283468)
How it was run: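 Expression of ALPP was quantified by qRT-PCR against three housekeeping genes in human HepaRG cultures treated for 48 h with an eight-point concentration series up to 100 uM. Activity in either direction was fitted relative to 0.5% DMSO.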

[2] = read-out: Bcl-2 (BAD) gene, BAD (gene 572); assay: LTEA_HepaRG_BAD: Life Technologies and Expression Analysis (LTEA) Assay for Bcl-2 (BAD) gene using HepaRG (AID 2283469)
How it was run: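 BAD transcript change, measured by qRT-PCR against three housekeeping genes and fitted in both directions relative to 0.5% DMSO, after 48 h chemical treatment of human HepaRG liver cells at concentrations up to 100 uM.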

[3] = read-out: Bcl-2 (BAX) gene, BAX (gene 581); assay: LTEA_HepaRG_BAX: Life Technologies and Expression Analysis (LTEA) Assay for Bcl-2 (BAX) gene using HepaRG (AID 2283470)
How it was run: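 Differentiated human HepaRG cells, plated 48 h then switched to serum-free induction medium, were exposed 48 h to 8 half-log concentrations up to 100 uM in 0.5% DMSO; BAX mRNA measured by qRT-PCR, normalized to ACTB, GAPDH, POLR2A.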

[4] = read-out: adenosine kinase (ADK) gene, ADK (gene 132); assay: LTEA_HepaRG_ADK: Life Technologies and Expression Analysis (LTEA) Assay for adenosine kinase (ADK) gene using HepaRG (AID 2283471)
How it was run: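 Differentiated HepaRG cells dosed 48 h in serum-free induction medium, 0.5% DMSO vehicle, eight half-log concentrations from 100 uM, in duplicate. ADK mRNA by TaqMan qRT-PCR normalised to ACTB, GAPDH, POLR2A; bidirectional fit versus DMSO.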

[5] = read-out: Alpha-fetoprotein (AFP) gene, AFP (gene 174); assay: LTEA_HepaRG_AFP: Life Technologies and Expression Analysis (LTEA) Assay for Alpha-fetoprotein (AFP) gene using HepaRG (AID 2283472)
How it was run: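 Human HepaRG cells plated 48 h, then switched to serum-free induction medium and exposed in duplicate for 48 h to 8-point half-log series from 100 uM in 0.5% DMSO. AFP mRNA by qRT-PCR, normalized to ACTB, GAPDH, POLR2A; bidirectional fit versus DMSO.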

BCL2L11 (gene 10018) = assay: LTEA_HepaRG_BCL2L11: Life Technologies and Expression Analysis (LTEA) Assay for Bcl-2 (BCL2L11) gene using HepaRG (AID 2283473)
How it was run: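 Cells were plated, cultured 48 h, switched to serum-free induction medium, then dosed in duplicate for 48 h at eight half-log concentrations up to 100 uM. Lysates underwent RNA isolation and TaqMan qRT-PCR; gain or loss versus DMSO was fitted.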

[6] = read-out: Apolipoprotein A-V (APOA5) gene, APOA5 (gene 116519); assay: LTEA_HepaRG_APOA5: Life Technologies and Expression Analysis (LTEA) Assay for Apolipoprotein A-V (APOA5) gene using HepaRG (AID 2283474)
How it was run: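 Human liver HepaRG cells are treated 48 h with test chemicals (100 uM top, half-log dilutions, 0.5% DMSO). APOA5 mRNA induction or loss is measured by qRT-PCR relative to vehicle.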

[7] = read-out: Apoptosis regulator Bcl-2 (Homo sapiens) (UniProt P10415); assay: LTEA_HepaRG_BCL2: Life Technologies and Expression Analysis (LTEA) Assay for Bcl-2 gene using HepaRG (AID 2283475)
How it was run: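 Differentiated HepaRG cells in serum-free induction medium were exposed for 48 h to eight half-log concentrations up to 100 uM in 0.5% DMSO, in duplicate. BCL2 mRNA was quantified by TaqMan qRT-PCR normalised to ACTB, GAPDH and POLR2A, with bidirectional fitting versus DMSO.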

[8] = read-out: Bcl-2 (BID) gene, BID (gene 637); assay: LTEA_HepaRG_BID: Life Technologies and Expression Analysis (LTEA) Assay for Bcl-2 (BID) gene using HepaRG (AID 2283476)
How it was run: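 Differentiated HepaRG cells in serum-free induction medium were exposed in duplicate for 48 h to eight half-log concentrations up to 100 uM in 0.5% DMSO. BID mRNA was quantified by qRT-PCR, normalized to ACTB, GAPDH and POLR2A.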

Caspase-3 (Homo sapiens) = Caspase-3 (Homo sapiens) (UniProt P42574); assay: LTEA_HepaRG_CASP3: Life Technologies and Expression Analysis (LTEA) Assay for cysteine-aspartic acid protease (CASP3) using HepaRG (AID 2283477)
Caspase-3 (Homo sapiens), sequence (P42574 whole entry, looked up): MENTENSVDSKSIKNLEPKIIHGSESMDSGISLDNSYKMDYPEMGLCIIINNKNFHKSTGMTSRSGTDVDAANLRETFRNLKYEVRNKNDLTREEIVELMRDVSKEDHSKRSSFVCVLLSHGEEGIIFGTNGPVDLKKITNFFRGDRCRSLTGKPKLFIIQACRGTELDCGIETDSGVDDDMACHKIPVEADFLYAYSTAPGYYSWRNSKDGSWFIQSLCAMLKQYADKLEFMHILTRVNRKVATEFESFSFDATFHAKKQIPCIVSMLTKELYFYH
How it was run: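 In HepaRG liver cells dosed for 48 h at up to 100 uM (eight-point, duplicate), CASP3 expression changes are scored by qRT-PCR. Activity is fitted in both directions with 0.5% DMSO as baseline.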

[9] = read-out: Cytochrome P450 (CYP24A1), CYP24A1 (gene 1591); assay: LTEA_HepaRG_CYP24A1: Life Technologies and Expression Analysis (LTEA) Assay for Cytochrome P450 (CYP24A1) using HepaRG (AID 2283478)
How it was run: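 Human liver HepaRG cultures receive each chemical for 48 h across an eight-point half-log series topping at 100 uM in 0.5% DMSO. Induction or suppression of CYP24A1 mRNA is scored relative to vehicle after housekeeping-gene normalization.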

[10] = read-out: Cytochrome P450 (CYP1A2), CYP1A2 (gene 1544); assay: LTEA_HepaRG_CYP1A2: Life Technologies and Expression Analysis (LTEA) Assay for Cytochrome P450 (CYP1A2) using HepaRG (AID 2283479);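 for AC50: TaqMan qRT-PCR transcript level normalized to ACTB GAPDH and POLR2A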
How it was run: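 Assesses CYP1A2 mRNA in human HepaRG liver cells after 48 h chemical exposure at up to 100 uM. Values come from qRT-PCR with bidirectional curve fitting relative to DMSO.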

[11] = read-out: cysteine-aspartic acid protease (CASP8), CASP8 (gene 841); assay: LTEA_HepaRG_CASP8: Life Technologies and Expression Analysis (LTEA) Assay for cysteine-aspartic acid protease (CASP8) using HepaRG (AID 2283480)
How it was run: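 HepaRG, 48 h exposure, duplicate wells; 8 conc, half-log from 100 uM, 0.5% DMSO. Serum-free induction medium. CASP8 mRNA by TaqMan qRT-PCR, norm. ACTB/GAPDH/POLR2A; gain/loss fitted vs DMSO.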

[12] = read-out: Cytochrome P450 (CYP2B6), CYP2B6 (gene 1555); assay: LTEA_HepaRG_CYP2B6: Life Technologies and Expression Analysis (LTEA) Assay for Cytochrome P450 (CYP2B6) using HepaRG (AID 2283481)
How it was run: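 Using 48 h treatment of HepaRG cells in serum-free induction medium, concentrations spanned half-log steps from 100 uM in 0.5% DMSO vehicle. CYP2B6 mRNA induction or loss is scored by qRT-PCR against DMSO.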

[13] = read-out: Cytochrome P450 2C19 (Homo sapiens) (UniProt P33261); assay: LTEA_HepaRG_CYP2C19: Life Technologies and Expression Analysis (LTEA) Assay for CYP2C19 using HepaRG (AID 2283482)
How it was run: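 Human HepaRG liver cells received test chemicals for 48 h (highest 100 uM, half-log dilutions in 0.5% DMSO). CYP2C19 mRNA induction or loss is read by multiplexed qRT-PCR and fitted in both directions versus vehicle.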

CYP2C8 (gene 1558) = assay: LTEA_HepaRG_CYP2C8: Life Technologies and Expression Analysis (LTEA) Assay for CYP2C8 using HepaRG (AID 2283483)
How it was run: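 CYP2C8 mRNA induction or loss, by qRT-PCR normalized to ACTB/GAPDH/POLR2A, is read in HepaRG cells after 48 h treatment. Concentrations run from 100 uM down in half-log dilutions, with 0.5% DMSO as vehicle and baseline.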

CYP2C9 (gene 1559) = assay: LTEA_HepaRG_CYP2C9: Life Technologies and Expression Analysis (LTEA) Assay for CYP2C9 using HepaRG (AID 2283484)
How it was run: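 Cells plated 48 h, switched to serum-free induction medium, then treated in duplicate for 48 h at eight concentrations (max 100 uM, 0.5% DMSO). RNA then analysed by qRT-PCR for CYP2C9; curves fitted in both directions relative to DMSO.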

CYP2E1 (gene 1571) = assay: LTEA_HepaRG_CYP2E1: Life Technologies and Expression Analysis (LTEA) Assay for CYP2E1 using HepaRG (AID 2283485)
How it was run: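 HepaRG cells in serum-free induction medium exposed 48 h to test chemicals, 8 half-log concentrations up to 100 uM in 0.5% DMSO, duplicate. CYP2E1 mRNA by qRT-PCR, normalized to ACTB, GAPDH, POLR2A; bidirectional fit versus DMSO.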

CYP4A11 (gene 1579) = assay: LTEA_HepaRG_CYP4A11: Life Technologies and Expression Analysis (LTEA) Assay for CYP4A11 using HepaRG (AID 2283486)
How it was run: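 Readout is CYP4A11 mRNA induction or suppression (qRT-PCR, ACTB/GAPDH/POLR2A normalization) in human HepaRG cells after 48 h chemical treatment, concentrations to 100 uM in 0.5% DMSO, fitted bidirectionally against vehicle.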

[14] = read-out: Cytochrome P450 3A4 (Homo sapiens) (UniProt P08684); assay: LTEA_HepaRG_CYP3A4: Life Technologies and Expression Analysis (LTEA) Assay for CYP3A4 using HepaRG (AID 2283487)
How it was run: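 Differentiated HepaRG cells in serum-free induction medium exposed in duplicate for 48 h to 8 half-log concentrations up to 100 uM in 0.5% DMSO. CYP3A4 mRNA measured by qRT-PCR normalized to ACTB, GAPDH and POLR2A; bidirectional fit versus DMSO.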

Measured: AC50

Cytochrome P450 3A4 (Homo sapiens), sequence (P08684 whole entry, looked up): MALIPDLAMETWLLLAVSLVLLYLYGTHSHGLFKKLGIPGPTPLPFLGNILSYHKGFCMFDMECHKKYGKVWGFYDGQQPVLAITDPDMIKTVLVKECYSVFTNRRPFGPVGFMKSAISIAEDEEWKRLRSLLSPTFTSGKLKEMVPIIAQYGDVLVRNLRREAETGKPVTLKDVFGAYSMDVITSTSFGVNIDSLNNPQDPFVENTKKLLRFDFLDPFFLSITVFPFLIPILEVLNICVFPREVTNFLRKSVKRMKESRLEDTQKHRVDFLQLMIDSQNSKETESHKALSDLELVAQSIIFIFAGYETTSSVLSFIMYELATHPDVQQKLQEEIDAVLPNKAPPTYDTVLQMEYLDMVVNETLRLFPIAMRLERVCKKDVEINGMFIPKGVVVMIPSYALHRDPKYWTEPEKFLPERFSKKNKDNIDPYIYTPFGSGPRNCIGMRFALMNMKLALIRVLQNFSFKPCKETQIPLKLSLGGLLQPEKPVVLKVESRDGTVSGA
Cytochrome P450 2C19 (Homo sapiens), sequence (P33261 whole entry, looked up): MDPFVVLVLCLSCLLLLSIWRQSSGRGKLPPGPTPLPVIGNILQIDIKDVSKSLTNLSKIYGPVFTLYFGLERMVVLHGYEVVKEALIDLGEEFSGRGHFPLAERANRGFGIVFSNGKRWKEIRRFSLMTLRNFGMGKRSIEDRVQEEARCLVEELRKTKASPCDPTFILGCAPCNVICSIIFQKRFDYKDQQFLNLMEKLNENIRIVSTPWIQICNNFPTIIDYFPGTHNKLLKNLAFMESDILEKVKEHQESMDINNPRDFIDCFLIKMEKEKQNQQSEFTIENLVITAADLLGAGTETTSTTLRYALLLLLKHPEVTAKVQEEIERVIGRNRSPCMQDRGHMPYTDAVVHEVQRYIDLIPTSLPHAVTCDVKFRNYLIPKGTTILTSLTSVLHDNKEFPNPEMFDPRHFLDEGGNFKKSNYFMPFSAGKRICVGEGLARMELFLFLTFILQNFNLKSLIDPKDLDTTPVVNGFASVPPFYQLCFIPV
Apoptosis regulator Bcl-2 (Homo sapiens), sequence (P10415 whole entry, looked up): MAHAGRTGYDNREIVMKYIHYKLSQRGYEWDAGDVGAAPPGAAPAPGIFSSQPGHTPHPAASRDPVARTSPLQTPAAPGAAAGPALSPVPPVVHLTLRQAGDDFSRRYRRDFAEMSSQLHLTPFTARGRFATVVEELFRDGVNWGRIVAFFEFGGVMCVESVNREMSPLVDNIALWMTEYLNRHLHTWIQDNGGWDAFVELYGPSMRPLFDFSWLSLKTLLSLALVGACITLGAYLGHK

CCCCOCCOCCO
inactive: [1] | [2] | [3] | [4] | [5] | BCL2L11 (gene 10018) | [6] | [7] | [8] | Caspase-3 (Homo sapiens) | [9] | [10] | [11] | [12] | [13] | CYP2C8 (gene 1558) | CYP2C9 (gene 1559) | CYP2E1 (gene 1571) | CYP4A11 (gene 1579) | [14]

COC(=O)c1ccc(C(=O)OC)cc1
inactive: [1] | [2] | [3] | [4] | [5] | BCL2L11 (gene 10018) | [6] | [7] | [8] | Caspase-3 (Homo sapiens) | [9] | [10] | [11] | [12] | [13] | CYP2C8 (gene 1558) | CYP2C9 (gene 1559) | CYP2E1 (gene 1571) | CYP4A11 (gene 1579) | [14]

C[C@]12CC[C@@H]3c4ccc(O)cc4CC[C@H]3[C@@H]1CC[C@@H]2O
active: [5] 50 µM | [6] 68 µM | [10] 79.5 µM | [12] 1.73 µM | [13] 5.7 µM | CYP2C8 (gene 1558) 4.16 µM | CYP2E1 (gene 1571) 50 µM | CYP4A11 (gene 1579) 76.9 µM | [14] 4.95 µM
inactive: [1] | [2] | [3] | [4] | BCL2L11 (gene 10018) | [7] | [8] | Caspase-3 (Homo sapiens) | [9] | [11] | CYP2C9 (gene 1559)

C#C[C@]1(O)CC[C@H]2[C@@H]3CCc4cc(O)ccc4[C@H]3CC[C@@]21C
active: [12] 4.05 µM | [13] 50 µM | CYP2C8 (gene 1558) 50 µM
inactive: [1] | [2] | [3] | [4] | [5] | [6] | [7] | [8] | Caspase-3 (Homo sapiens) | [9] | [10] | [11] | CYP2C9 (gene 1559) | CYP2E1 (gene 1571) | CYP4A11 (gene 1579) | [14]
